Experimental data from PubChem BioAssay AID1159580 (chemical genetic matrix, 2015).
Among all 5,500 compounds or so, about 2,000 (36%) were called active. Inconclusive results (about 18%) are left out. No stated cut-off is given here; in the data, active means normalized growth mostly below about 0.91 (no sharp cut-off); inconclusive means no clear call, values can overlap the other calls; inactive means mostly above about 0.92. Some of the results follow.

Assay: chemical genetic growth profiling, strain panel (AID 1159580);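 further: tested at 20 µM; growth read once vehicle control cultures reached saturation at 30 °C; 1 = growth at the plate median or of vehicle wells; lower values mean less growth of the strain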
Conditions: growth OD

Measured: normalized growth

Oc1ccc(Cl)cc1Cc1cc(Cl)ccc1O
active: S. cerevisiae deletion strains, locus YJR075W, strain HOC1, hits give low values 0.0746 | S. cerevisiae deletion strains, locus YKL009W, strain mrt4, hits give low values 0.092 | S. cerevisiae deletion strains, locus YKL068W, hits give low values 0.101 | S. cerevisiae deletion strains, locus YKL085W, strain MDH1 (second series), hits give low values 0.0549 | S. cerevisiae deletion strains, locus YKL085W, strain MDH1, hits give low values 0.0549 | S. cerevisiae deletion strains, locus YKL160W, strain elf1, hits give low values 0.0693 | S. cerevisiae deletion strains, locus YKL190W, strain CNB1, hits give low values 0.0512 | S. cerevisiae deletion strains, locus YKR001C, strain vps1, hits give low values 0.0604 | S. cerevisiae deletion strains, locus YKR026C, strain gcn3, hits give low values 0.13 | S. cerevisiae deletion strains, locus YKR091W, strain srl3, hits give low values 0.0642 | S. cerevisiae deletion strains, locus YLL001W, strain dnm1, hits give low values 0.113 | S. cerevisiae deletion strains, locus YLL026W, hits give low values 0.0579 | S. cerevisiae deletion strains, locus YLL041C, strain sdh2, hits give low values 0.0645 | S. cerevisiae deletion strains, locus YLR027C, strain aat2, hits give low values 0.0566 | S. cerevisiae deletion strains, locus YLR039C, strain RIC1, hits give low values 0.0807 | S. cerevisiae deletion strains, locus YLR058C, strain SHM2, hits give low values 0.0611 | S. cerevisiae deletion strains, locus YLR102C, strain apc9, hits give low values 0.0602 | S. cerevisiae deletion strains, locus YLR113W, strain HOG1, hits give low values 0.165 | S. cerevisiae deletion strains, locus YLR221C, strain rsa3, hits give low values 0.0636 | S. cerevisiae deletion strains, locus YLR258W, strain gsy2, hits give low values 0.0643 | S. cerevisiae deletion strains, locus YLR262C, strain YPT6 (second series), hits give low values 0.0751 | S. cerevisiae deletion strains, locus YLR262C, strain YPT6, hits give low values 0.101 | S. cerevisiae deletion strains, locus YLR268W, strain sec22, hits give low values 0.0687 | S. cerevisiae deletion strains, locus YLR320W, strain mms22, hits give low values 0.0873 | S. cerevisiae deletion strains, locus YLR330W, strain CHS5, hits give low values 0.0555 | S. cerevisiae deletion strains, locus YLR342W, strain FKS1 (second series), hits give low values 0.0854 | S. cerevisiae deletion strains, locus YLR342W, strain FKS1, hits give low values 0.0648 | S. cerevisiae deletion strains, locus YLR357W, strain rsc2, hits give low values 0.273 | S. cerevisiae deletion strains, locus YLR370C, strain arc18, hits give low values 0.108 | S. cerevisiae deletion strains, locus YLR371W, strain rom2, hits give low values 0.0629 | S. cerevisiae deletion strains, locus YLR384C, strain iki3, hits give low values 0.118 | S. cerevisiae deletion strains, locus YLR418C, strain cdc73, hits give low values 0.098 | S. cerevisiae deletion strains, locus YML016C, strain PPZ1, hits give low values 0.0858 | S. cerevisiae deletion strains, locus YML032C, strain rad52, hits give low values 0.0693 | S. cerevisiae deletion strains, locus YML120C, strain ndi1, hits give low values 0.0588 | S. cerevisiae deletion strains, locus YML124C, strain tub3, hits give low values 0.0644 | S. cerevisiae deletion strains, locus YMR058W, strain fet3, hits give low values 0.131 | S. cerevisiae deletion strains, locus YMR078C, strain ctf18, hits give low values 0.071 | S. cerevisiae deletion strains, locus YMR125W, strain sto1, hits give low values 0.0949 | S. cerevisiae deletion strains, locus YMR129W, hits give low values 0.0627 | S. cerevisiae deletion strains, locus YMR205C, strain PFK2, hits give low values 0.102 | S. cerevisiae deletion strains, locus YMR223W, strain ubp8, hits give low values 0.066 | S. cerevisiae deletion strains, locus YMR231W, strain pep5, hits give low values 0.085 | S. cerevisiae deletion strains, locus YMR263W, strain SAP30, hits give low values 0.0643 | S. cerevisiae deletion strains, locus YMR307W, strain GAS1, hits give low values 0.145 | S. cerevisiae deletion strains, locus YNL067W, strain RPL9B, hits give low values 0.0779 | S. cerevisiae deletion strains, locus YNL071W, strain lat1, hits give low values 0.0636 | S. cerevisiae deletion strains, locus YNL128W, strain TEP1, hits give low values 0.0892 | S. cerevisiae deletion strains, locus YNL153C, strain GIM3, hits give low values 0.0714 | S. cerevisiae deletion strains, locus YNL183C, strain NPR1, hits give low values -0.00267 | S. cerevisiae deletion strains, locus YNL209W, strain ssb2, hits give low values 0.0857 | S. cerevisiae deletion strains, locus YNL233W, strain BNI4, hits give low values 0.056 | S. cerevisiae deletion strains, locus YNL248C, strain rpa49, hits give low values 0.109 | S. cerevisiae deletion strains, locus YNL250W, strain rad50, hits give low values 0.0758 | S. cerevisiae deletion strains, locus YNL271C, strain bni1, hits give low values 0.0676 | S. cerevisiae deletion strains, locus YNL298W, strain CLA4, hits give low values 0.0642 | S. cerevisiae deletion strains, locus YNL307C, strain MCK1, hits give low values 0.0664 | S. cerevisiae deletion strains, locus YNL322C, strain KRE1 (second series), hits give low values 0.0828 | S. cerevisiae deletion strains, locus YNL322C, strain KRE1, hits give low values 0.0618 | S. cerevisiae deletion strains, locus YNR049C, strain mso1, hits give low values 0.109 | S. cerevisiae deletion strains, locus YNR052C, strain pop2, hits give low values 0.0645 | S. cerevisiae deletion strains, locus YOL006C, strain TOP1, hits give low values 0.0992 | S. cerevisiae deletion strains, locus YOL012C, strain htz1 0.176 | S. cerevisiae deletion strains, locus YOL147C, strain pex11, hits give low values 0.0563 | S. cerevisiae deletion strains, locus YOR001W, strain rrp6, hits give low values 0.0685 | S. cerevisiae deletion strains, locus YOR061W, strain CKA2, hits give low values 0.0631 | S. cerevisiae deletion strains, locus YOR069W, strain VPS5, hits give low values 0.0593 | S. cerevisiae deletion strains, locus YOR070C, strain gyp1, hits give low values 0.0618 | S. cerevisiae deletion strains, locus YOR080W, strain dia2, hits give low values 0.0748 | S. cerevisiae deletion strains, locus YOR083W, strain WHI5, hits give low values 0.0694 | S. cerevisiae deletion strains, locus YOR106W, strain vam3, hits give low values 0.0658 | S. cerevisiae deletion strains, locus YOR136W, strain idh2, hits give low values 0.0708 | S. cerevisiae deletion strains, locus YOR144C, strain elg1, hits give low values 0.0576 | S. cerevisiae deletion strains, locus YOR184W, strain ser1, hits give low values 0.0699 | S. cerevisiae deletion strains, locus YOR231W, strain MKK1, hits give low values 0.123 | S. cerevisiae deletion strains, locus YOR265W, strain rbl2, hits give low values 0.0619 | S. cerevisiae deletion strains, locus YOR270C, strain vph1, hits give low values 0.101 | S. cerevisiae deletion strains, locus YOR290C, strain snf2, hits give low values 0.0874 | S. cerevisiae deletion strains, locus YOR316C, strain cot1, hits give low values 0.0588 | S. cerevisiae deletion strains, locus YPL051W, strain arl3, hits give low values 0.0629 | S. cerevisiae deletion strains, locus YPL055C, strain LGE1, hits give low values 0.0724 | S. cerevisiae deletion strains, locus YPL078C, strain atp4, hits give low values 0.0851 | S. cerevisiae deletion strains, locus YPL106C, strain sse1, hits give low values 0.107 | S. cerevisiae deletion strains, locus YPL240C, strain hsp82, hits give low values 0.0585 | S. cerevisiae deletion strains, locus YPL241C, strain CIN2, hits give low values 0.0663 | S. cerevisiae deletion strains, locus YPL256C, strain CLN2, hits give low values 0.114 | S. cerevisiae deletion strains, locus YPR119W, strain clb2, hits give low values 0.0612 | S. cerevisiae deletion strains, locus YPR141C, strain kar3, hits give low values 0.0922 | S. cerevisiae deletion strains, locus YPR163C, strain tif3, hits give low values 0.07 | S. cerevisiae deletion strains, locus YPR167C, strain met16, hits give low values 0.0608 | S. cerevisiae deletion strains, strain wtn01, hits give low values 0.065 | S. cerevisiae strains, strain wild type, hits give low values 0.051
